MITF TRPM1 HTS – activators of MITF-driven TRPM1 promoter reporter, primary screen, cell-based, SK-MEL-5, luciferase, single point | SK-MEL-5 TRPM1-promoter luciferase, 24 h; % of positive control, neutral wells = 0 | activation, % at 12.5 µM | hit rate 0.75% among 300,000;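 active = mean activation of at least 80% with every replicate also reaching 80%; inconclusive = mean reaches 80% but some replicate falls short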;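 note: 0% = neutral control wells and 100% = parthenolide positive control wells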
MLL AF4-AF9 inh – inhibitors of AF4 peptide binding to AF9, primary screen, biochemical, AlphaScreen, biotin-AF4 peptide, FLAG-AF9, single point; Protein AF-9 (Homo sapiens), P42568; inhibition, % at 10 µM; hit rate 0.47% among 350,000;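 active = every replicate reaching a set inhibition limit, whatever the replicate mean, cut at about 25% in these data; inconclusive = mean inhibition reaches that limit but some replicates miss it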;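 note: 0% = plate neutral control median and 100% = total signal loss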
Target sequence (P42568 whole entry, looked up): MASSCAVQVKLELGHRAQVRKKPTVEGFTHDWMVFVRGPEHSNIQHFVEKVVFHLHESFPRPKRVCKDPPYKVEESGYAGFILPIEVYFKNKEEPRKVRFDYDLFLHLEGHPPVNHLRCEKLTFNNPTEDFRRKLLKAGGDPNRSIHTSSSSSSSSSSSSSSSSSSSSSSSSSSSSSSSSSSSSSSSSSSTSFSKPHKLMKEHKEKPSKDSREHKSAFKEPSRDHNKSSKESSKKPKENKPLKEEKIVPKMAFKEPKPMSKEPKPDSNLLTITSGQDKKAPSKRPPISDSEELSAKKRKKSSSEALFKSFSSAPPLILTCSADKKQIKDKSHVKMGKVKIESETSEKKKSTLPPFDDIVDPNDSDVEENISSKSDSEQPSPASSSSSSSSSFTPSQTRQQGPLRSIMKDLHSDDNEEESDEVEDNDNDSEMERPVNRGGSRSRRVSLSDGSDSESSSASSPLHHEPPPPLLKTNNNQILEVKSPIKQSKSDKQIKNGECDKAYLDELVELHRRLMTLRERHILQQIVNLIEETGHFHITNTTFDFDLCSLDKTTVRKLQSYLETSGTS
Ecoli rRNA inh – reduced GFP signal of wild-type E. coli, primary screen, bacterial rRNA inhibitor project, GFP/RFP fluorescence, OD600, single point; E. coli WT GFP vs humanized-ribosome RFP mutants, 24 h; active compounds read low; DMSO median 0, no signal -100; GFP signal change (wild-type ribosome), % (no concentration beside the values); AID 720706, 2013; hit rate 1.6% among 350,000;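 active = significant combined selectivity score with lowered wild-type GFP, culture density cut under 30%, mutant RFP and density less affected; inactive = any of these conditions unmet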
Wnt bcat act – Wnt/beta-catenin pathway activators, primary screen, cell-based, plate reader, single point; Wnt/beta-catenin reporter cell assay, activator; AID 743398, 2014; hit rate 1.2% among 300,000; activation, % at 9.35 µM; in the data active = activation above about 30%, passing the limit was not always enough; inconclusive = no clear call, values can overlap the other calls;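 note: 0% = neutral control wells and 100% = positive control wells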
esBAF inh – Bmi1 luciferase reporter increase in mESCs, primary screen, esBAF inhibitor project, mouse ES cells, Bmi1 luciferase knock-in, single point | 24 h; 100% = twice the neutral-well signal | reporter increase, % at 12.5 µM | hit rate 2% among 350,000; in the data active = activation above about 40%; inconclusive = no clear call, values can overlap the other calls;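 note: 0% = median of the plate's neutral control wells and 100% = double that signal; a rise in the Bmi1 reporter signal indicates esBAF inhibition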
AID977621 – growth inhibition of wild-type GFP E. coli, dose response, H69 mutant RFP, cherry-pick; activity change, negative = inhibition at 50 µM; shares compounds with Ecoli rRNA inh; 1,900 tested, under 10 active; AID 977621, 2014; E. coli wild-type GFP strain growth, fluorescence, 24 h;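 active = Wild-type ribosome reporter drop at least double the humanized mutant ribosome reporter drop, growth loss under a set limit; inconclusive = no clear call, values can overlap the other calls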;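 note: wild-type GFP and H69 mutant RFP strains grown together 50/50 in each well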
AID977628 – E. coli growth inhibition, wild-type GFP versus h24 humanized RFP strain, dose response, h24 mutant RFP vs wild-type GFP, cherry-pick | shares compounds with Ecoli rRNA inh | E. coli WT GFP strain growth, fluorescence, 24 h | activity change, negative = inhibition at 50 µM | 1,900 tested, under 10 active | AID 977628, 2014;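 active = compound lowering the normal-ribosome reporter at least twice as much as the humanized-ribosome reporter, growth loss under a set limit; inconclusive = no clear call, values can overlap the other calls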;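 note: wild-type GFP and h24 humanized RFP strains co-cultured 1 to 1 per well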
Starred values were filed as active, the others as inactive; ? = inconclusive; · = no result shown; ! = not confirmed by another sample. An excerpt weighted towards active compounds, which were near 3.7% of everything screened.

SMILES	MITF TRPM1 HTS	MLL AF4-AF9 inh	Ecoli rRNA inh	Wnt bcat act	esBAF inh	AID977621	AID977628
O=C(N/N=C/c1ccoc1)c1ccc(Br)cc1	5.1	-1.2	8.4	1.6	26.7	·	·
COc1ccc(NC(=O)CSc2nc(N)c3cc4c(nc3n2)CCCC4)cc1	56.0	·	·	21.4	·	·	·
CN(C)CCCNC(=O)c1ccccn1	1.5	·	·	-2.1	-1.3	·	·
CCC(C)NC(=O)CN1C(=O)CSc2ccc(S(=O)(=O)N3CCCC3)cc21 (stereo not given)	0.0	-0.2	3.8	-1.8	-1.1	·	·
CC(C)(C)C1CCC(OC(=O)C[N+]2(C)CCCCC2)CC1 (stereo not given)	-3.9	-1.1	-17.4*	2.3	·	-2.66	-5.8
CCCN(C)C[C@@H]1Oc2cc(-c3ccc(F)cc3)ccc2S(=O)(=O)N([C@@H](C)CO)C[C@@H]1C	·	0.3	1.6	·	-5.0	·	·
O=C(CSc1ccccc1)NCCCc1ccccc1	19.1	-2.0	-23.1*	1.8	9.6	-5.57	?
CCC(=O)Nc1ccc2c(c1)ncn2C	1.6	-2.4	9.9	-2.2	-1.5	·	·
CCOc1ccccc1NC(=O)c1cc(SC)ccc1Cl	13.0	-4.3	-29.6*	-0.8	-6.6	-13.4	-7.47
CC1=C(C(=O)N2CCCCCC2)CC(CC(=O)NC2CCCCC2)C(=O)N1CCC1=CCCCC1 (stereo not given)	·	1.0	·	-1.6	·	·	·
CCSc1nnc(NC(=O)c2cccc3ccccc23)s1	1.3	7.1	2.3	0.2	0.6	·	·
CCCNC(=O)c1noc2c1CCc1cc(OC)ccc1-2	63.4	-3.9	-27.8*	-0.3	19.7	?	·
O=C(NCc1ccc2c(c1)OCO2)c1ccc(CS(=O)(=O)c2ccc(Br)cc2)o1	-2.9	2.6	-6.5	0.5	-5.0	·	·
CC(C)Nc1nnc(SCC(=O)Nc2sccc2C#N)s1	-6.4	1.6	-25.4*	4.3	10.9	·	?
O=C1CCCCC1Nc1ccc(Br)cc1 (stereo not given)	12.8	-16.2	-18.6*	1.3	·	-0.882	-10.8
O=C(Nc1ccccc1Cl)N1[C@@H](CO)[C@@H]2c3ccccc3NC[C@@H]21	·	1.7	-1.7	·	-1.6	·	·
CCOC(=O)c1c(NC(=O)CN2CCC(C)CC2)sc(C)c1C	3.7	-2.7	-21.2*	-4.5	1.4	2.21	-13.9
CSc1ccc(CN(C)CC(=O)NC(C)c2ccccc2)cc1 (stereo not given)	2.8	-0.3	-31.0*	-1.5	0.3	-6.8	·
COc1ccc(-c2nc(C3CCCCC3)no2)cc1OC	106.4*	1.7	-19.1*	-2.2	60.3*	-0.859	-16.5
COc1ccc(OC)c(NC(=O)COC(=O)CCNc2ccccc2OC)c1	-2.1	2.1	-20.5*	2.8	-8.8	5.86	-1.82
CN1CCN(C(=O)c2cc3sc4ccccc4c3s2)CC1	·	·	-24.1*	?	·	·	?
CCC(c1nc2ccccc2[nH]1)n1c(-c2cnccn2)nc2ccccc21 (stereo not given)	·	0.3	0.0	-1.6	·	·	·
COc1ccccc1C#Cc1ccc2c(c1)[C@@H]1[C@@H](CCN1C(=O)c1ccccc1)[C@H](CO)N2	·	-1.9	-6.7	·	·	·	·
CC(C)CC#Cc1ccc([C@H]2[C@@H](CO)N3CCCCN(S(=O)(=O)Cc4ccccc4)C[C@H]23)cc1	·	13.7	-21.0*	·	·	·	?
Cc1ccc(Cn2ccc(NC(=O)c3cc(-c4ccc(Cl)cc4)on3)n2)cc1	3.1	·	·	·	-0.3	·	·
SMILES	MITF TRPM1 HTS	MLL AF4-AF9 inh	Ecoli rRNA inh	Wnt bcat act	esBAF inh	AID977621	AID977628
C[C@@H]1CN([C@@H](C)CO)C(=O)c2cc(NC(=O)C3CC3)ccc2O[C@H]1CN(C)C(=O)Nc1ccc(C(F)(F)F)cc1	·	-2.2	-28.9*	·	0.4	-18.1	-12.8
Cc1noc(C)c1NC(=O)Nc1ccc2c(c1)C(=O)N([C@H](C)CO)C[C@@H](C)[C@@H](CN(C)CC1CCCCC1)OCCCC[C@@H](C)O2	·	2.6	-0.2	·	2.1	·	·
Cc1ccc(-c2nc(NCc3ccco3)n(S(C)(=O)=O)n2)cc1	25.8	5.0	-6.9	-20.7	39.9	·	·
CCOc1ccc(/C=C2/SC(=O)NC2=S)cc1	11.7	·	·	·	·	·	·
CCN1[C@@H]2c3ccc(-c4ccccc4OC)c(=O)n3C[C@H]1[C@H](CO)[C@H]2C(=O)N1CCOCC1	·	1.7	4.2	·	-9.8	·	·
COCC#Cc1ccc2c(c1)O[C@@H](CN(C)S(=O)(=O)c1cccc(F)c1)[C@@H](C)CN([C@H](C)CO)S2(=O)=O	·	1.8	-19.7*!	-1.2	7.2	-21.9	·
COc1ccc(NC(=O)CN(c2ccccc2OC)S(=O)(=O)c2cccs2)cc1Cl	-10.4	-1.1	-17.0*	-2.7	-3.5	-11.1	·
O=C(Cc1ccc(Br)cc1)Nc1cccc(-c2cn3c(n2)SCC3)c1	1.1	4.1	-21.4*	0.5	·	-10.6	-11.9
Cc1cc(NS(=O)(=O)c2ccc(NC(=O)c3c(F)c(F)c(F)c(F)c3F)cc2)nc(C)n1	6.8	-1.4	1.0	0.9	-3.9	·	·
CC[C@]12c3[nH]c4ccc(Cl)cc4c3CCN1C(=O)[C@@H](CC(=O)NCC13CC4CC(CC(C4)C1)C3)C[C@@H]2C(=O)N1CCN(C(=O)C2CC2)CC1	-22.8	-3.7	10.8	-6.8	3.6	·	·
Cc1nc(-c2cccc(S(=O)(=O)N3CCCC(C)C3)c2)cs1 (stereo not given)	6.3	·	·	·	7.1	·	·
CC(C)(C)N1C(=O)c2ccccc2NC(=O)C1C(=O)Nc1ccc(N2CCOCC2)cc1 (stereo not given)	·	-2.6	22.6	-2.9	·	·	·
COc1cc(NC(=O)C2CCCCC2)c(OC)cc1NC(=O)c1ccco1	·	·	·	·	-2.7	·	·
COC(=O)c1ccc(OCC(=O)c2ccccc2OC)cc1	55.8	·	-23.4*	1.6	31.3	3.19	-7.02
COc1ccc2c3c(n(C)c2c1)[C@@H](CO)NCC31CCN(Cc2ccc(F)cc2)CC1	·	·	0.8	·	·	·	·
Cc1ccc(N2CN=C3SCC(=O)N3C2)cc1C	-9.0	1.4	14.6	5.2	·	·	·
O=C(COC(=O)c1ccc2ncsc2c1)Nc1cccc(Cl)c1	10.0	-3.0	6.4	-1.9	14.3	·	·
COc1ccc(OC2C(=O)N(Cc3ccc4c(c3)OCO4)C2c2sccc2C)cc1 (stereo not given)	1.0	-6.1	-21.8*	-2.7	0.7	-12.9	·
O=C(Nc1ccc(Cl)cc1)N1C[C@H]2[C@@H](c3ccccc31)[C@@H](CO)N2C(=O)c1ccccn1	·	0.0	-23.2*	·	13.8	-6.29	·
O=C(NCc1ccccc1)C1C(=O)Nc2ccccc2C(=O)N1c1ccc2c(c1)OCCO2 (stereo not given)	·	0.9	-17.3*	3.7	·	3.71	-3.78
